Screens: PubChem, The Scripps Research Institute Molecular Screening Center
Compounds with a hit are over-represented: about 3.5% of the library has one in this group of screens.
FBW7 activator – FBW7 E3 ligase activators, primary screen, biochemical, AlphaScreen, human. F-box/WD repeat-containing protein 7 (Homo sapiens), Q969H0. AlphaScreen FBW7–phospho-cyclin E peptide binding, activator screen. normalized activity (activation), % at 26.1 µM. 0.13% of 650,000 active. AID 1259310, 2017; in the data active = normalized activity above about 1.9%;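 note: purified mutant Fbw7 with reduced substrate affinity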
GPR151 ag – activators of human GPR151, primary screen, cell-based, PathHunter beta-arrestin, luminescence; G-protein coupled receptor 151 (Homo sapiens), Q8TDV0; PathHunter beta-arrestin GPR151 cells; activation, % at 11.2 µM; 1% of 650,000 active; in the data active = activation above about 4.9%
TEAD-YAP inh – TEAD-YAP interaction inhibition, primary screen, TEAD-YAP interaction inhibitor project, luminescence, HEK-TIYL cells; TEAD-Gal4/YAP UAS-luciferase luminescence; inhibition, % at 9.12 µM; 1.4% of 640,000 active; AID 1259422, 2018; in the data active = inhibition above about 32%
MITF inh – MITF inhibitors, primary screen, biochemical, AlphaScreen, human. Microphthalmia-associated transcription factor (Homo sapiens), O75030. AlphaScreen MITF homodimerization, bead proximity signal. inhibition, % at 2.6 µM. 0.91% of 650,000 active. AID 1259374, 2018; in the data active = inhibition above about 50%
Target sequence (O75030 whole entry, looked up): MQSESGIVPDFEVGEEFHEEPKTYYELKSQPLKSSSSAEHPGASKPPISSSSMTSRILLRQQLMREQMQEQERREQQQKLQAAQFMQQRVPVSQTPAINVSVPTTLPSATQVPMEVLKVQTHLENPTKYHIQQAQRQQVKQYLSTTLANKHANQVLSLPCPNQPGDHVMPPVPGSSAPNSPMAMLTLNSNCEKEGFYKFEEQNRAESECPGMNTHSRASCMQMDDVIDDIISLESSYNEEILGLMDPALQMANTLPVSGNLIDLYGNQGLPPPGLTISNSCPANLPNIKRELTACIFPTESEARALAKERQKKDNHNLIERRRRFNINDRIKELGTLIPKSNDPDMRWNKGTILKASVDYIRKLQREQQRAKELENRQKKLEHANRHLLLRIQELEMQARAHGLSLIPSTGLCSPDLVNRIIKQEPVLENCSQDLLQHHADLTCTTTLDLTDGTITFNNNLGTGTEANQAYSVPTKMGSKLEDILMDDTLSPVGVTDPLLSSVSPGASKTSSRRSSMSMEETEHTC
GPR151 conf act – GPR151 activators, triplicate retest, confirmation, cell-based, PathHunter beta-arrestin, luminescence | activation, % at 11.2 µM | AID 1508609, 2020 | shares compounds with GPR151 ag | 6,700 tested, under 10 active | GPR151 PathHunter beta-arrestin cells, 90 min; % of EA-reagent control over plate median;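 active = mean percent activation across replicates above the confirmation screen cutoff of 4.91%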
GPR119 counter – GPR119 activators in beta-arrestin cells, counter-screen for GPR151 activator project, cell-based, PathHunter beta-arrestin, luminescence, triplicate. 90 min; 0 = compound-well median, 100 = enzyme-acceptor control. shares compounds with GPR151 ag. activation, % at 11.2 µM. 0.3% of 6,700 active. AID 1508611, 2020;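 active = mean percent activation in the counterscreen above 29.09%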;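 note: counterscreen on off-target GPR119 to flag nonselective hits from the GPR151 activator screen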
Large screens that a line does not name were inactive (follow-up assays come after a bar, where shown).

CC(=O)NC1(c2ccccc2)CCN(Cc2ccccn2)CC1	none
N#CC1=C(N)N(c2cccc(C(F)(F)F)c2)C2=C(C(=O)CCC2)C1c1ccc2c(c1)OCO2 (stereo not given)	GPR151 ag 5.0 | GPR151 conf act inactive | GPR119 counter inactive
C=CCOc1ccc(/C(O)=C2/C(=O)C(=O)N(CCN(CC)CC)C2c2ccc(C)cc2)c(C)c1 (stereo not given)	GPR151 ag 7.1 | GPR151 conf act inactive | GPR119 counter inactive
O=C(c1c[nH]c2ccc(S(=O)(=O)N3CCCCCC3)cc2c1=O)N1CCOCC1	GPR151 ag 11 | GPR151 conf act inactive | GPR119 counter inactive
COc1cccc(NC(=O)CSc2nc3ccc(OC)cc3cc2C#N)c1	GPR151 ag 5.1 | GPR151 conf act inactive | GPR119 counter inactive
O=C(CN1CCN(CCO)CC1)N1c2ccccc2Sc2ccc(Cl)cc21	none
CC1CCN(S(=O)(=O)c2cccc(-c3nnc(-c4cccc([N+](=O)[O-])c4)o3)c2)CC1	GPR151 ag 5.6 | GPR151 conf act inactive | GPR119 counter inactive
COc1ccccc1/C=N/NC(=O)c1ccccc1O	GPR151 ag 7.1 | GPR151 conf act inactive | GPR119 counter inactive
O=C(CSc1cn(CC(=O)N2CCOCC2)c2ccccc12)NC1CCCC1	GPR151 ag 5.4 | GPR151 conf act inactive | GPR119 counter inactive
CC(=O)c1cccc(NC(=O)COC(=O)c2ccc(Cl)c(N)c2)c1	none
O=C(CN1C(=O)c2ccccc2C1=O)Nc1ccccc1N1CCOCC1	none
CCN1/C(=C/c2ccc3cc(OC)ccc3[n+]2CC)Sc2ccc(C3CCCCC3)cc21	GPR151 ag 9.3, TEAD-YAP inh 88.4 | GPR151 conf act inactive | GPR119 counter inactive
O=C(O)c1ccccc1C(=O)NNc1ccc([N+](=O)[O-])cc1[N+](=O)[O-]	none
C#CCN(Cc1ccco1)C(=O)CC1(c2ccccc2F)CC(=O)N(CCOC)C1=O (stereo not given)	GPR151 ag 6.7 | GPR151 conf act inactive | GPR119 counter inactive
COc1ccc(Nc2ncnc3c2cnn3-c2ccc(Cl)cc2)cc1Cl	GPR151 ag 11 | GPR151 conf act inactive | GPR119 counter inactive
COCCNC(=O)CSCc1cc2cccc3c2n(c1=O)CCC3	none
COc1cc(NC(=O)Nc2ccc(-c3nc4ccccc4o3)cc2)cc(OC)c1OC	GPR151 ag 5.6 | GPR151 conf act inactive | GPR119 counter inactive
c1ccc(-c2ccc(C3=NN(c4ccccc4)C(c4ccccc4)C3)cc2)cc1 (stereo not given)	none
O=C(COC(=O)CCS(=O)(=O)c1ccccc1Cl)NC(=O)NCc1ccco1	GPR151 ag 6.4 | GPR151 conf act inactive | GPR119 counter inactive
N#Cc1ccccc1OCC(=O)N=Nc1c(O)[nH]c2ccc([N+](=O)[O-])cc12	none
COc1ccc(N2C(=O)CC(Sc3ccccc3C(=O)O)C2=O)cc1 (stereo not given)	none
C=CCn1c(SCC(=O)Nc2ccccc2F)nc2sc3c(c2c1=O)CCC(C)C3 (stereo not given)	GPR151 ag 8.7 | GPR151 conf act inactive | GPR119 counter inactive
Cc1ccccc1-c1nnc(SCC(=O)N2CCOCC2)o1	none
CC(C)CCN1C(=O)C(C)(C)COc2cc(NC(=O)c3ccc4c(c3)OCO4)ccc21	GPR151 ag 5.6 | GPR151 conf act inactive | GPR119 counter inactive
COc1cc(-c2nc3n(n2)C(c2cccc(O)c2)C(C(N)=O)=C(C)N3)cc(OC)c1OC (stereo not given)	none
O=C(Nc1cc2ccccc2oc1=O)c1ccc(Br)cc1	none
O=[N+]([O-])c1cccc(-c2nnc(-c3cccc(S(=O)(=O)N4CCOCC4)c3)o2)c1	none
Cn1c2c(c(=O)n(C)c1=O)C(c1cccc(F)c1)C1=C(CC(C)(C)CC1=O)N2 (stereo not given)	GPR151 ag 18.4 | GPR151 conf act inactive | GPR119 counter inactive
COc1ccc(-c2nc(C(N)=O)c3[nH]c(=O)n(-c4ccc(Cl)cc4)c3n2)c(OC)c1	none
COc1ccc(CC2(CCC(=O)NC(C)Cc3ccccn3)CCC(=O)N2)c(F)c1 (stereo not given)	none
CN(C(=O)CCN1C(=O)c2ccccc2C1=O)C1CCCCC1	none
Oc1ccc(CNc2ccc(Cl)cc2)c2cccnc12	none
CCCNc1ccnc(-c2ccccc2)n1	none
CN1CCC(=NNC(=O)c2ccc(CN3c4cccc5cccc(c45)S3(=O)=O)cc2)CC1	GPR151 ag 6.0 | GPR151 conf act inactive | GPR119 counter inactive
O=[N+]([O-])c1ccccc1S(=O)(=O)N1CCN(Cc2cccc(Br)c2)CC1	none
Cc1cc(N(C)C)nc(NCCNC(=O)/C=C/c2ccccc2)n1	GPR151 ag 5.7 | GPR151 conf act inactive | GPR119 counter inactive
COc1ccc(OC)c(C2CC(=O)N3CN(c4ccccc4)CSC3=C2C#N)c1 (stereo not given)	GPR151 ag 5.7 | GPR151 conf act inactive | GPR119 counter inactive
CS(=O)(=O)N1CCN(c2ccccc2NC(=O)c2ccc([N+](=O)[O-])o2)CC1	none
C/C(CC(=O)Nc1ccc(Cl)cc1Cl)=N\NC(=O)c1cccc(C)c1O	none
CC(C)N(CCNc1cc(NCCCN2CCCC2=O)ncn1)C(C)C	none
CCCn1c(-c2ccccc2)c(CC)n2c3c(=O)n(C)c(=O)n(C)c3nc12	none
COCC(=O)N1Cc2cc(C)ccc2OC(C)C1 (stereo not given)	none
O=C(NCc1nc(-c2ccccc2)no1)c1cc(Br)ccc1Cl	GPR151 ag 5.3 | GPR151 conf act inactive | GPR119 counter inactive
COc1ccc(C(=O)Nc2nnc(C(C)(C)C)s2)cc1[N+](=O)[O-]	GPR151 ag 7.3 | GPR151 conf act inactive | GPR119 counter inactive
COc1cc(C2c3c(oc4ccc(F)cc4c3=O)C(=O)N2c2nccs2)ccc1O (stereo not given)	GPR151 ag 6.2 | GPR151 conf act inactive | GPR119 counter inactive
CC(C)c1nc(CNc2nc3nonc3nc2N(C)C)cs1	GPR151 ag 6.8 | GPR151 conf act inactive | GPR119 counter inactive
CCOc1cc(/C=c2/sc3nc4ccccc4n3c2=O)cc(I)c1O	GPR151 ag 5.1 | GPR151 conf act inactive | GPR119 counter inactive
O=C(O)C1CCC(N2C(=O)c3cccc([N+](=O)[O-])c3C2=O)CC1 (stereo not given)	GPR151 ag 5.2 | GPR151 conf act inactive | GPR119 counter inactive
COc1ccc(C2CC(c3ccc(OC(F)F)cc3)n3ncnc3N2)cc1 (stereo not given)	GPR151 ag 7.4 | GPR151 conf act inactive | GPR119 counter inactive
